8 sequences from the supplement of paper PMC6555819 can be followed below.

Assay in all cases: PBM binding z-score (relative to random genomic background probes); higher = stronger binding; sequences stand for … in GC…GCGATTGACAGCGTAGAATGAAGG
For experiment [1], the system named is FXR:RXRa (NR concentration 270 nM, RXRa partner concentration 90 nM). An outline of the steps: (§1)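 Scanned fluorescence from custom Agilent 4×180K protein-binding microarrays was regression-normalized. Binding z-scores use random background probes as reference. Ligand-free nuclear receptor dimers were incubated on the arrays for 1 h and detected with antibodies against each partner (one per run).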

Experiment [2] concerns LXRa homodimer (NR concentration 270 nM). A digest of the protocol:
as §1

The subject of experiment [3] is LXRb homodimer (NR concentration 270 nM). An outline of the steps: as §1
The test system of experiment [4] is PPARa:RXRa (NR concentration 270 nM, RXRa partner concentration 90 nM). A digest of the protocol:
as §1

Experiment [5] concerns PPARg:RXRa (NR concentration 180 nM, RXRa partner concentration 90 nM). An outline of the steps:
as §1

The test system of experiment [6] is PPARg:RXRa 270nM:90nM, anti-RXR (NR concentration 270 nM, RXRa partner concentration 90 nM). An outline of the steps:
as §1

In experiment [7] the test system is PPARg:RXRa 30nM:10nM, anti-RXR (NR concentration 30 nM, RXRa partner concentration 10 nM). A digest of the protocol:
as §1

The subject of experiment [8] is PPARg:RXRa 90nM:30nM, anti-RXR (NR concentration 90 nM, RXRa partner concentration 30 nM). A digest of the protocol:
as §1

For experiment [9], the system named is PPARg:RXRa DBDmut IVT, anti-RXR (DBD mutation: RXRa K156A/R161A, NR concentration 270 nM, RXRa partner concentration 90 nM). A digest of the protocol:
as §1

Experiment [10] relates to PPARg:RXRa IVT, anti-PPARg (NR concentration 270 nM, RXRa partner concentration 90 nM). A digest of the protocol:
as §1

Experiment [11] has as its system PPARg DBDmut:RXRa IVT, anti-PPARg (DBD mutation: PPARg1 K132A/R137A, NR concentration 270 nM, RXRa partner concentration 90 nM). A digest of the protocol: as §1
Experiment [12] deals with PPARg DBDmut IVT, anti-PPARg (DBD mutation: PPARg1 K132A/R137A, NR concentration 270 nM). An outline of the steps: as §1
Experiment [13] deals with PPARg homodimer (NR concentration 180 nM). An outline of the steps:
as §1

Experiment [14] concerns PXR:RXRa (NR concentration 270 nM, RXRa partner concentration 90 nM). A digest of the protocol:
as §1

For experiment [15], the system named is PXR homodimer (NR concentration 270 nM). An outline of the steps:
as §1

In experiment [16] the test system is RARa:RXR (NR concentration 270 nM, RXRa partner concentration 90 nM). A digest of the protocol:
as §1

In experiment [17] the test system is RARa homodimer (NR concentration 270 nM). A digest of the protocol: as §1
In experiment [18] the test system is RARb:RXRa (NR concentration 270 nM, RXRa partner concentration 90 nM). An outline of the steps:
as §1

Experiment [19] concerns RARb homodimer (NR concentration 270 nM). A digest of the protocol:
as §1

The test system of experiment [20] is LXRa:RXRa (NR concentration 270 nM, RXRa partner concentration 90 nM). An outline of the steps:
as §1

For the sequence AATACAGGGTCATCTTAGGCCAGAGTACGCACAG, the PBM binding z-score in experiment [1] came to 7.35; in experiment [2], 2.36; in experiment [3], 1.74; in [4] it was 6.06; in experiment [5], 6.19; in experiment [6], 5.79. The PBM binding z-score in [7] is 2.46; in experiment [8] it was 4.59; in experiment [9], 2.7; in [10], 3.86; in [11], 1.51; in experiment [12], 0.721. In addition, the PBM binding z-score in experiment [13] came to 2.17; in [14], 5.05; in [15] it was 1; in experiment [16], 4.73; in [17] it was 0.742; in experiment [18], 4.22. The PBM binding z-score in [19] was determined as 3.87.
Turning to ATCAAAAGGTCGAGGTGAGTATAGAGAAAGGGAA, the PBM binding z-score in experiment [1] came out at 4.62; in experiment [20], 4.01; in experiment [2] it was 0.533; in experiment [3], 1.32; in experiment [5] it was 3.37; in experiment [6] it was 3.94. Further, the PBM binding z-score is 1.51 in [7]; 2.81 in experiment [8]; 0.945 in experiment [9]; 2.79 in experiment [10]; 1.63 in experiment [11]; 1.54 in experiment [12]. The PBM binding z-score turned out to be 2.27 in experiment [13]; 2.86 in experiment [14]; 1.09 in experiment [15]; 1.57 in experiment [17]; 4.53 in [18]; 3.28 in [19].
In the case of ATATGTAGGTCAAGGGTCATTCAGGTTGGTTCGC, the PBM binding z-score in [1] worked out at 7.27; in experiment [20], 6.25; in experiment [2] it was 5.58; in [3], 2.07; in experiment [6], 10.5; in experiment [7], 11.7. Moreover, the PBM binding z-score in experiment [8] is 11.7; in experiment [9], 8.58; in [10], 9.34; in experiment [11], 5.02; in experiment [12], 3.68; in experiment [13], 4.44. The PBM binding z-score amounted to 2.53 in experiment [15], 1.72 in experiment [17], 5.35 in experiment [18] and 5.1 in experiment [19].
With CAAACTAGGTCACAAAAGGTCAAAGTCGAATGAC, the PBM binding z-score in [1] came out at 7.02; in [2], 7.78; in experiment [3] it was 3.46; in experiment [4] it was 6.35; in [5] it was 10.1; in experiment [6], 8.38. The PBM binding z-score in experiment [7] was determined as 6.97; in experiment [8] it was 8.43; in [9], 8.13; in [10] it was 8.79; in experiment [11], 3.52; in experiment [12], 2.98. For the same sequence, the PBM binding z-score in [13] came out at 6.01; in experiment [14], 6.68; in [15], 3.59; in experiment [16], 7.57; in experiment [17] it was 3.85; in experiment [18] it was 5.37. For the same sequence, the PBM binding z-score in experiment [19] turned out to be 5.82.
On to CTATGTGGGTTAAGGGGGTCATTCAGTTTGAAAG, for which the PBM binding z-score in [1] turned out to be 5.61; in experiment [20], 5.47; in experiment [2], 3.82; in experiment [5], 8.76; in experiment [6], 7.71; in experiment [7] it was 5.51. The PBM binding z-score in [8] came to 7.71; in [9], 7.57; in [10], 7.71; in experiment [13], 6.11; in [14], 6.07; in experiment [15], 12.1. Moreover, the PBM binding z-score turned out to be 5.68 in experiment [16], 3.73 in experiment [17], 3.91 in experiment [18] and 4.44 in [19].
Turning to CCGAATAGGTTACGAGGGGGCATTCAGTGCGAAT, the PBM binding z-score was 3.52 in experiment [1]; 7.98 in experiment [20]; 2.43 in experiment [2]; 3.85 in [4]; 2.08 in experiment [5]; 3.71 in experiment [6]. The PBM binding z-score in [7] worked out at 2; in [8], 2.62; in experiment [9], 2.73; in [10] it was 3.59; in experiment [13], 2.64; in experiment [14], 5.5. In addition, the PBM binding z-score was 5.9 in experiment [15]; 3.8 in experiment [16]; 0.865 in experiment [17]; 2.89 in experiment [18]; 2.69 in experiment [19].
Regarding GGAACGAGGGCAAAGTTCATAGCATCTGTCGACG, the PBM binding z-score in experiment [1] is 4.26; in [20], 4.95; in experiment [2], 3.9; in experiment [3], -0.156; in experiment [4], 6.24; in experiment [6], 9.67. Moreover, the PBM binding z-score in experiment [7] is 9.74; in experiment [8], 10.7; in experiment [9], 4.19; in experiment [10], 6.1; in experiment [11], 0.354; in [12], -0.0901. The PBM binding z-score in experiment [13] was found to be 3.42; in experiment [14], 5.81; in [15], 4.46; in [16], 6.65; in [17], 0.559; in experiment [18], 4.01. This sequence registered a PBM binding z-score in experiment [19] of 3.75.
Consider CCTTACGGGTCACTGACAGGTTATAGCGTTTGGA, for which the PBM binding z-score in experiment [1] amounted to 5.14; in [2] it was 0.362; in [3], 0.00055; in [4], 5.13; in [5], 4.5; in experiment [6], 4.32. Besides, the PBM binding z-score was 1.5 in experiment [7]; 2.78 in experiment [8]; 2.91 in experiment [9]; 3.67 in experiment [10]; -0.0392 in [11]; -0.319 in experiment [12]. Also, the PBM binding z-score in experiment [13] is 2.56; in experiment [14] it was 3.48; in [15] it was 0.179; in experiment [16], 3.97; in experiment [17], 0.964; in experiment [18] it was 3.88. The PBM binding z-score in experiment [19] turned out to be 3.34.
